Assay in all cases: log2 fold change, soluble protein after heating vs DMSO (PISA); higher = thermal stabilisation; K562 lysate, 10 uM; active = over 0.2 and 3.5 SD of the protein, either way, in both replicates (recomputed)
Compound in one assay: CCCS(=O)(=O)Nc1ccc(F)c(C(=O)c2c[nH]c3ncc(-c4ccc(Cl)cc4)cc23)c1F [vemurafenib]
The procedure, abridged:
(§1)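 K562 pellets were dounce-homogenised in PBS pH 7.4 containing 1 mM MgCl2, and the crude extract, at 1 mg/mL protein, was exposed to 10 μM compound for 30 min. Aliquots were heated for 3 min across 48°C-58°C, pooled, brought to 0.5% NP-40 at 4°C and spun at 21,000xg for 90 min, with the supernatant taken as soluble protein. TMTpro 16plex LC-MS/MS with equalised channel sums quantified that protein. Values are log-two fold changes in thermal stability relative to solvent controls, taken from duplicates.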

Compound in assay [1]: CCCS(=O)(=O)Nc1ccc(F)c(C(=O)c2c[nH]c3ncc(Cl)cc23)c1F
Summed up: as §1

Compound in another assay: CCN(CCCOc1ccc2c(Nc3cc(CC(=O)Nc4cccc(F)c4)[nH]n3)ncnc2c1)CCOP(=O)(O)O [barasertib]
The procedure, abridged: as §1

Compound in assay [2]: CC[C@@H]1C(=O)N(C)c2cnc(Nc3ccc(C(=O)NC4CCN(C)CC4)cc3OC)nc2N1C1CCCC1
Summed up: as §1

Compound in a further assay: CC[C@@H]1C(=O)N(C)c2cnc(Nc3ccc(C(=O)N[C@H]4CC[C@H](N5CCN(CC6CC6)CC5)CC4)cc3OC)nc2N1C(C)C [volasertib]
Summed up:
as §1

Compound in assay [3]: CCn1c(C(=O)N(C2CC2)C2CC2)cc2c3c(ncn3C)c(Nc3cc(C)n(C)n3)nc21
The procedure, abridged: as §1

Compound in assay [4]: CCn1cc(-c2ccnc3[nH]c(-c4cccc(CN(C)C)c4)cc23)c(-c2ccc(NC(=O)N(C)C)cc2)n1
The procedure, abridged:
as §1

Compound in assay [5]: CN1CCC(CNc2ccc3ncc(-c4cccc(OC(F)(F)F)c4)n3n2)CC1
Summed up:
as §1

Compound in a further assay: CN1CCN(CCOc2cc(OC3CCOCC3)c3c(Nc4c(Cl)ccc5c4OCO5)ncnc3c2)CC1 [saracatinib]
The procedure, abridged: as §1

Compound in the next assay: CN1CCN(c2nc(C3=C(c4c[nH]c5ccccc45)C(=O)NC3=O)c3ccccc3n2)CC1 [sotrastaurin]
Summed up: as §1

Compound in a further assay: CN1CC[C@H](c2c(O)cc(O)c3c(=O)cc(-c4ccccc4Cl)oc23)[C@H](O)C1 [alvocidib]
Summed up: as §1

Compound in the next assay: CN1CCc2c(c3ccccc3n2Cc2ccc(C(=O)NO)cc2)C1 [Tubastatin A]
The procedure, abridged:
as §1

Compound in assay [6]: CNC(=O)C1=CC=CC=C1NC2=NC(=NC=C2Cl)NC3=C(C=C(C=C3)N4CCOCC4)OC
The procedure, abridged:
as §1

Compound in the next assay: CNC(=O)c1ccc(Nc2ncc(C(F)(F)F)c(NCc3nccnc3N(C)S(C)(=O)=O)n2)cc1 [defactinib]
The procedure, abridged:
as §1

Compound in assay [7]: CNc1nc(-c2ccc3c(N)n[nH]c3c2)cc(N2C[C@@H](C(=O)NC3CCCCC3)CC[C@H]2C)n1
The procedure, abridged:
as §1

Compound in another assay: COC(=O)N[C@@H](C)CNc1nccc(-c2cn(C(C)C)nc2-c2cc(Cl)cc(NS(C)(=O)=O)c2F)n1 [encorafenib]
Summed up:
as §1

Compound in assay [8]: COC(=O)[C@H](CCSC)NC(=O)C1=C(C=C(C=C1)NC[C@H](CS)N)C2=CC=CC=C2
The procedure, abridged: as §1

Compound in a further assay: COc1cc(Nc2ncc3c(n2)-c2ccc(Cl)cc2C(c2c(F)cccc2OC)=NC3)ccc1C(=O)O [alisertib]
The procedure, abridged: as §1

Compound in assay [9]: COc1cc2nc(-c3cc(F)ccc3O)nc(N[C@@H]3CNC[C@H]3C(C)(C)O)c2cc1OC
Summed up:
as §1

Compound in a further assay: COc1cc2ncnc(Nc3ccc(F)c(Cl)c3)c2cc1OCCCN1CCOCC1 [gefitinib]
The procedure, abridged: as §1

Of roughly 8,800 targets only a part is listed; those with a hit were picked by preference. About 0.5% of all pairs of compound and target were hits. A number with no mark means an inactive call.

Sequence of UniProt P29144 (P29144 whole entry, looked up): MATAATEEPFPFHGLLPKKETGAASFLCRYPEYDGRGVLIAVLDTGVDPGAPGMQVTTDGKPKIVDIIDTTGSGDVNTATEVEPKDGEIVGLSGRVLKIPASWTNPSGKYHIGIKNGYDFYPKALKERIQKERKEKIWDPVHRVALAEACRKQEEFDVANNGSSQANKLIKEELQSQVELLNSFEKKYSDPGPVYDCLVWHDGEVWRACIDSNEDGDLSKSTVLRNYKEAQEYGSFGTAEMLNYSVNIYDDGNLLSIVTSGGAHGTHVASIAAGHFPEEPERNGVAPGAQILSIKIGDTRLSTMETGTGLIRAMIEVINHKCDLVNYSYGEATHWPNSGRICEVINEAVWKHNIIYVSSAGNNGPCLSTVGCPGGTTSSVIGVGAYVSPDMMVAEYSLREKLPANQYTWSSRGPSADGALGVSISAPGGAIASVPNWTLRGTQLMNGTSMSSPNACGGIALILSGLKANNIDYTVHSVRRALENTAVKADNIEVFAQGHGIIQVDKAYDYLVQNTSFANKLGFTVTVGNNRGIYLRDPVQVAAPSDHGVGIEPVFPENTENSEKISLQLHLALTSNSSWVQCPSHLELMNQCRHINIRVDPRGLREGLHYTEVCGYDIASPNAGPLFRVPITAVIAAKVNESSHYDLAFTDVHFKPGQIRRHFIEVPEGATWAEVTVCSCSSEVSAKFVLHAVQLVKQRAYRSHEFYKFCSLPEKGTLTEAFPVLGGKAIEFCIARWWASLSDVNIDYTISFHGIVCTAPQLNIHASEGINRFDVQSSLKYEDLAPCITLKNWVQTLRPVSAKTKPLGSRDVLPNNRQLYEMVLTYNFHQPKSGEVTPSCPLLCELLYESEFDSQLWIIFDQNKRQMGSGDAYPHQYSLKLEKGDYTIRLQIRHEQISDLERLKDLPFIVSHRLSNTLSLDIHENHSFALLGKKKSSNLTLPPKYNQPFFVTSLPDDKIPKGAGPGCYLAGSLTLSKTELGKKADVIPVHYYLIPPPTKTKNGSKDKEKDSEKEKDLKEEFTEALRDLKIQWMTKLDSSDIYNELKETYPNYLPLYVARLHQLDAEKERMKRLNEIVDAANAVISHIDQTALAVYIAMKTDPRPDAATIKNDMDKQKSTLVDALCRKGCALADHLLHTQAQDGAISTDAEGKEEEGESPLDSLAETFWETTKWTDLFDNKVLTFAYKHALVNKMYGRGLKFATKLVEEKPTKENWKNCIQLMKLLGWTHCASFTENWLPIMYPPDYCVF
Sequence of UniProt O60701 (O60701 whole entry, looked up): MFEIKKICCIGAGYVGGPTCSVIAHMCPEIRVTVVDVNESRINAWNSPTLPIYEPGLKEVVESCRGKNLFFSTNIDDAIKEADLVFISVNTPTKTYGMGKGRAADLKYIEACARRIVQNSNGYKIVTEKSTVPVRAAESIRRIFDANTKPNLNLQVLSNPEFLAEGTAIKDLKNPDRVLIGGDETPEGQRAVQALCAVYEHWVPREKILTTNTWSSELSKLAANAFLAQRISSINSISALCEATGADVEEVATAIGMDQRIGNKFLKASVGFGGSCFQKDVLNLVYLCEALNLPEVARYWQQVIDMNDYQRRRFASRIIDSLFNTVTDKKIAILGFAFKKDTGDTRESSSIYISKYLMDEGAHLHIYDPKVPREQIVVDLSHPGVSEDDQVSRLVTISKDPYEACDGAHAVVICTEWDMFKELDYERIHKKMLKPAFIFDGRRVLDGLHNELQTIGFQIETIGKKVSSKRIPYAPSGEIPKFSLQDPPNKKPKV
Sequence of UniProt Q9H5L6 (Q9H5L6 whole entry, looked up): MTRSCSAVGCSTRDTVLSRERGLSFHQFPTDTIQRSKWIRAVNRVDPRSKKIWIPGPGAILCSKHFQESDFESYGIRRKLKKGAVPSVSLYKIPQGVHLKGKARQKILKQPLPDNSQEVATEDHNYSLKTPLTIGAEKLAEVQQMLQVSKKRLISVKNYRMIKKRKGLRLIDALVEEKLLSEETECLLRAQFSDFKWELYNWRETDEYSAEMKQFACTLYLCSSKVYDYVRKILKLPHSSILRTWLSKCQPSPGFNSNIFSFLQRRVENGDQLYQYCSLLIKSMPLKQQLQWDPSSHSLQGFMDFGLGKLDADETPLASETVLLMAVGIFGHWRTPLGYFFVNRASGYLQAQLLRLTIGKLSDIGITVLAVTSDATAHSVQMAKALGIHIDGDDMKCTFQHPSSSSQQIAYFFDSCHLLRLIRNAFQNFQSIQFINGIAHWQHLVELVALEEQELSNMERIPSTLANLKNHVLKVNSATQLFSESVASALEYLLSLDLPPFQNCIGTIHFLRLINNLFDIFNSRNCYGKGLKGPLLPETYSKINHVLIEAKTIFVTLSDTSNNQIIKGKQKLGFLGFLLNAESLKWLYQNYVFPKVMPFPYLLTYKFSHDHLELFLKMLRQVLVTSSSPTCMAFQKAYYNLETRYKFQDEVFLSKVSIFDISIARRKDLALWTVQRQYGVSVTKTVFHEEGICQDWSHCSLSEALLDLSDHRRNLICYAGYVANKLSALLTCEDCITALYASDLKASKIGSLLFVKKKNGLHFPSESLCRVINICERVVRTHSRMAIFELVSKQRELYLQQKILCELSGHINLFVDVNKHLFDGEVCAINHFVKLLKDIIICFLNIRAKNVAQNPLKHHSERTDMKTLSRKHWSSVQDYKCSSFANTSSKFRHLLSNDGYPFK
Sequence of UniProt P68366 (P68366 whole entry, looked up): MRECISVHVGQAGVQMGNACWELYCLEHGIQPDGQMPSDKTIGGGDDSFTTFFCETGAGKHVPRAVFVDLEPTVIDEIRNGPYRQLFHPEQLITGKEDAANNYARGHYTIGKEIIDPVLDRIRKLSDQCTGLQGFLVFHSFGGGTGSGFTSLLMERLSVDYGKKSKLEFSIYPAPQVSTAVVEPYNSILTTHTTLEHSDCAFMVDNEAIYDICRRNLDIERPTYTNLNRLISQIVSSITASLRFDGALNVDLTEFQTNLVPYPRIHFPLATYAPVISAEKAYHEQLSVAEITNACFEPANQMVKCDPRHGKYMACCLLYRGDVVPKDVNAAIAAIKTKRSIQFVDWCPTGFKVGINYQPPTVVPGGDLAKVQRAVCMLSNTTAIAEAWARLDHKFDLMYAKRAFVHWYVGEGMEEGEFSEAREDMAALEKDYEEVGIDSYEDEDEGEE
Sequence of UniProt Q9BZL1 (Q9BZL1 whole entry, looked up): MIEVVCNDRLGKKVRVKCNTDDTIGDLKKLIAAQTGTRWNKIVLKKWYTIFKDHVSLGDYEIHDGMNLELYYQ
Sequence of UniProt Q92547 (Q92547 whole entry, looked up): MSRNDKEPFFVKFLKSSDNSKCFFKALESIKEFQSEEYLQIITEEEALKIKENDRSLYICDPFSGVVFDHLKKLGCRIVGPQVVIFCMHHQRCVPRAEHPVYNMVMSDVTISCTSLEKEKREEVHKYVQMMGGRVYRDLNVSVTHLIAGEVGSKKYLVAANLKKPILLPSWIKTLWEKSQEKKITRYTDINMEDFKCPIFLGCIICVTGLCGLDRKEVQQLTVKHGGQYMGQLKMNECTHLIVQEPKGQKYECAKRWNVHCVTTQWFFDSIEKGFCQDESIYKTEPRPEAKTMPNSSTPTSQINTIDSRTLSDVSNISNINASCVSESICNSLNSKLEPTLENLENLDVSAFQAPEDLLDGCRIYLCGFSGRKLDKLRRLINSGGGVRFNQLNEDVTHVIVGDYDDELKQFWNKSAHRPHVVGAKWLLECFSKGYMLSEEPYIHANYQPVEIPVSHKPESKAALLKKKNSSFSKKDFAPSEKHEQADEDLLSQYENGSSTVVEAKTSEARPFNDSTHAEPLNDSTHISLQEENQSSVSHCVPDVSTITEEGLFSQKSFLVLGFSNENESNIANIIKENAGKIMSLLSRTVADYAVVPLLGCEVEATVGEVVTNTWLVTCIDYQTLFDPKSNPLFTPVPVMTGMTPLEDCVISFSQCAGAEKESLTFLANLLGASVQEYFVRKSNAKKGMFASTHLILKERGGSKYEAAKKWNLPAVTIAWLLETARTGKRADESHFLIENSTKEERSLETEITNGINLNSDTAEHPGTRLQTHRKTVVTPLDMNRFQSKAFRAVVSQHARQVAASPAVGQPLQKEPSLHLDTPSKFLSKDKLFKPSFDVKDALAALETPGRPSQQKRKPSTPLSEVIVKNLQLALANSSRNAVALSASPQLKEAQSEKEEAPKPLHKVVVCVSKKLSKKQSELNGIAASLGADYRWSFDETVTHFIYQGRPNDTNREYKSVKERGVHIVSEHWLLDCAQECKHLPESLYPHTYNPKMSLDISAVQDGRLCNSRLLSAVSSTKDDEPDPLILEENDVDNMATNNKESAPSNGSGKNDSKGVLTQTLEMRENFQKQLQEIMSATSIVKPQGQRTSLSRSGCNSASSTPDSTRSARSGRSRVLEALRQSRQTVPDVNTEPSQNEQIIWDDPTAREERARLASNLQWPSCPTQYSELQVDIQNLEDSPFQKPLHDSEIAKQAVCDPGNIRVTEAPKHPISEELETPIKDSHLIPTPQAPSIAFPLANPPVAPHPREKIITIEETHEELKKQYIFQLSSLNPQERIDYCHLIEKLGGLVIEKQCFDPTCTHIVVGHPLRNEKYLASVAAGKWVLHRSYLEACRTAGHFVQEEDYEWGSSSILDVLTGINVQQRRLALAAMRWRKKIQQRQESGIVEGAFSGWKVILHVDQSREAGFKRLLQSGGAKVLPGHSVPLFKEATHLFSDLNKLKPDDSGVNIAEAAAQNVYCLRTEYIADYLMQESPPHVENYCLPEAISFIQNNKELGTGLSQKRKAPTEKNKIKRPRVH

With TOPBP1 (UniProt Q92547), the log2 fold change in the assay with vemurafenib was 0.024; in assay [1] it was -0.08; with barasertib, 0.018; in assay [2], 0.012; in the assay with volasertib, -0.079; in [3], -0.029. For the same target, the log2 fold change in [4] is 0.305 (active); in assay [5] it was -0.071; in the assay with saracatinib it was -0.003; in the assay with sotrastaurin, 0.02; with alvocidib it was 0.024; with Tubastatin A, -0.067. In addition, the log2 fold change is 0.033 in assay [6]; 0.047 in the assay with defactinib; 0.01 in assay [7]; -0.024 in the assay with encorafenib; 0.108 in assay [8]; -0.039 with alisertib. The values for the log2 fold change (in assay [9]; with gefitinib) were 0.034 and 0.008, respectively.
Turning to TPX2 (UniProt Q9ULW0), the log2 fold change was -0.006 with vemurafenib; -0.013 in assay [1]; -0.036 with barasertib; 0.093 in [2]; 0.012 with volasertib; -0.035 in assay [3]. In addition, the log2 fold change in assay [4] was 0.04; in assay [5] it was -0.007; with saracatinib it was 0.03; with sotrastaurin, -0.016; with alvocidib it was -0.002; in the assay with Tubastatin A, -0.129. Further, the log2 fold change is 0.014 in assay [6]; 0.01 in the assay with defactinib; 0.045 in assay [7]; 0.041 in the assay with encorafenib; -0.215 (active) in [8]; 0.043 with alisertib. Further, the log2 fold change in assay [9] is -0.027; in the assay with gefitinib, 0.012.
For TPP2 (UniProt P29144), the log2 fold change with vemurafenib was -0.015; in assay [1], 0.01; with barasertib, -0.024; in assay [2], -0.016; in the assay with volasertib it was -0.023; in assay [3] it was 0.009. In addition, the log2 fold change in [4] was 0.025; in assay [5] it was -0.012; with saracatinib it was -0.016; with sotrastaurin it was -0.009; with alvocidib it was 0.018; with Tubastatin A it was -0.028. Moreover, the log2 fold change in assay [6] is -0.014; with defactinib it was -0.014; in [7], -0.03; with encorafenib it was 0; in assay [8], 0.068; with alisertib it was -0.02. Also, the results for the log2 fold change (in assay [9]; with gefitinib) were 0 and 0.008, respectively.
TUBA4A (UniProt P68366): the log2 fold change with vemurafenib is 0.003; in assay [1] it was -0.045; with barasertib, 0.028; in [2], -0.023; with volasertib, -0.056; in assay [3] it was 0.033. In addition, the log2 fold change in assay [4] is -0.05; in assay [5], 0.003; with saracatinib, -0.036; with sotrastaurin it was -0.039; with alvocidib, 0.003; in the assay with Tubastatin A, -0.068. For the same target, the log2 fold change in [6] was 0.049; with defactinib it was 0.014; in assay [7] it was -0.001; with encorafenib, -0.039; in assay [8] it was 0.125; with alisertib, 0.027. The results for the log2 fold change (in [9]; with gefitinib) were 0.032 and 0.007, respectively.
With UBL5 (UniProt Q9BZL1), the log2 fold change was 0.014 in the assay with vemurafenib; 0.036 with barasertib; -0.015 in [2]; -0.028 in assay [3]; -0.126 in assay [4]; 0.097 in assay [5]. The log2 fold change was -0.007 with saracatinib; -0.186 with sotrastaurin; -0.117 with alvocidib; 0.023 in the assay with Tubastatin A; -0.048 in [6]; 0.041 in the assay with defactinib. Further, the log2 fold change in [7] was -0.045; in the assay with encorafenib, -0.012; in [8], -0.06; with alisertib it was 0.039; with gefitinib, -0.141.
Consider TEC (UniProt P42680), for which the log2 fold change with vemurafenib was -0.081; in [1], -0.119; in assay [2], -0.054; in the assay with volasertib, 0.14; with defactinib it was 0.07; with encorafenib, -0.044. The log2 fold change in assay [8] is -0.036; in the assay with alisertib it was -0.086; in assay [9], -0.028; with gefitinib, -0.027.
As for THAP9 (UniProt Q9H5L6), the log2 fold change is 0.199 with vemurafenib; 0.07 in assay [1]; 0.117 in the assay with barasertib; 0.309 in assay [2]; 0.088 with volasertib; -0.401 in assay [3]. The log2 fold change in assay [4] was -0.66 (active); in [5], 0.151; with saracatinib, 0; with sotrastaurin it was 0.076; with alvocidib, -0.249; in the assay with Tubastatin A, 0.053. Moreover, the log2 fold change with defactinib is -0.067; in assay [7], 0.476; in the assay with encorafenib, -0.009; in assay [8], 0.085; in [9] it was 0.179.
As to UGDH (UniProt O60701), the log2 fold change was 0.008 in the assay with vemurafenib; 0.017 in assay [1]; -0.003 in the assay with barasertib; -0.062 in assay [2]; -0.045 with volasertib; 0.011 in [3]. In addition, the log2 fold change in assay [4] was -0.028; in assay [5], -0.021; with saracatinib it was 0.187; with sotrastaurin, 0.003; in the assay with alvocidib, 0.023; with Tubastatin A, -0.151. Also, the log2 fold change in [6] is 0.015; with defactinib, 0.071; in assay [7], -0.132; in the assay with encorafenib it was 0.047; in assay [8] it was 0.037; in the assay with alisertib it was -0.025. Besides, the log2 fold change in assay [9] was -0.004; with gefitinib it was -0.042.
